Source: publication PMC5540273 (PLoS ONE, 2017)

Experiments:
Conditions in all cases: concentration: 1 μM, replicates: in singlicate; n = 1
[1] = test system: DAPK2
[2] = test system: DAPK3
[3] = test system: T1, DCAMKL1
T1 construct: gene DCLK1

[4] = test system: T2, DCAMKL2
T2 construct: gene DCLK2

[5] = test system: T3, DCAMKL3
T3 construct: gene DCLK3

[6] = test system: DDR1
[7] = test system: DDR2
[8] = test system: T4, DLK
T4 construct: gene MAP3K12

[9] = test system: T5, DMPK2
T5 construct: gene CDC42BPG

[10] = test system: DMPK
[11] = test system: T6, DRAK1
T6 construct: gene STK17A

[12] = test system: T7, DRAK2
T7 construct: gene STK17B

[13] = test system: DYRK1A
[14] = test system: DYRK1B
[15] = test system: DYRK2
[16] = test system: EGFR
[17] = test system: EIF2AK1
[18] = test system: EPHA1
[19] = test system: EPHA2
[20] = test system: EPHA3
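Further: KINOMEscan kinase panel screen.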

Row | SMILES | %Inh [1] [%] | %Inh [2] [%] | %Inh [3] [%] | %Inh [4] [%] | %Inh [5] [%] | %Inh [6] [%] | %Inh [7] [%] | %Inh [8] [%] | %Inh [9] [%] | %Inh [10] [%] | %Inh [11] [%] | %Inh [12] [%] | %Inh [13] [%] | %Inh [14] [%] | %Inh [15] [%] | %Inh [16] [%] | %Inh [17] [%] | %Inh [18] [%] | %Inh [19] [%] | %Inh [20] [%]
1 | COc1cc2ncn(-c3cc(OCC4CCCO4)c(C(N)=O)s3)c2cc1OC (stereo not drawn) [GSK204607] | 0 | 2 | 18 | 0 | 0 | 0 | 21 | 33 | 0 | 0 | 0 | 0 | 0 | 0 | 14 | 20 | 0 | 3 | 10 | 16
2 | Cc1ccc(C(=O)Nc2ccc(Nc3ccnc4cc(-c5ccccn5)ccc34)cc2O)cc1.Cl [GW440146] | 0 | 13 | 0 | 0 | 16 | 12 | 10 | 47 | 0 | 0 | 0 | 11 | 18 | 0 | 0 | 32 | 0 | 4 | 0 | 0
3 | O=C(Nc1n[nH]c2cc(-c3cccc(F)c3F)ccc12)C1CC1 [SB-733894] | 24 | 35 | 21 | 0 | 0 | 0 | 0 | 0 | 0 | 0 | 0 | 0 | 2 | 0 | 14 | 12 | 23 | 13 | 16 | 18
4 | Cc1ccc(NC(=O)Nc2cccc(Cl)c2)cc1-c1ccc(C(=O)Nc2ccncc2)cc1 [GSK1398468] | 0 | 22 | 17 | 0 | 0 | 99.7 | 72 | 25 | 8 | 0 | 0 | 0 | 1 | 21 | 0 | 24 | 0 | 6 | 3 | 0
5 | COc1cc2ncnc(Nc3ccc4nc(-c5ccccc5)[nH]c4c3)c2cc1OC.Cl [GW282450] | 15 | 13 | 8 | 0 | 0 | 0 | 0 | 7 | 0 | 0 | 0 | 0 | 13 | 0 | 19 | 59 | 6 | 10 | 0 | 31
6 | Cn1cncc1-c1ccc2ncnc(Nc3ccc(OCc4ccccc4)cc3)c2c1 [GW320571] | 0 | 56 | 0 | 0 | 31 | 18 | 4 | 35 | 0 | 9 | 6 | 0 | 12 | 3 | 0 | 99.3 | 96.7 | 25 | 17 | 0
7 | Cl.NC(=O)c1cccc(Nc2nccc(Nc3ccc(Oc4cccc(Cl)c4)c(Cl)c3)n2)c1 [GW659008] | 0 | 22 | 0 | 13 | 0 | 1 | 0 | 24 | 55 | 0 | 13 | 0 | 5 | 4 | 13 | 96.9 | 0 | 0 | 0 | 5
8 | COc1cc2nccc(Nc3ccc(NC(=O)c4ccc(C)cc4)c(O)c3)c2cc1OC.Cl [GW440132] | 8 | 19 | 8 | 7 | 16 | 0 | 5 | 6 | 0 | 0 | 0 | 0 | 11 | 7 | 18 | 0 | 0 | 17 | 8 | 0
9 | O=C(Nc1ccccc1)Nc1cccc(Oc2ccc3nccn3n2)c1 | 0 | 0 | 0 | 0 | 69 | 97.8 | 1 | 0 | 0 | 4 | 0 | 1 | 0 | 45 | 0 | 33 | 0 | 14 | 30 | 34
10 | Cc1nnc(-c2ccc3occ(-c4ccc(S(C)=O)cc4)c3c2)[nH]1 (stereo not drawn) | 5 | 10 | 0 | 0 | 0 | 0 | 5 | 0 | 6 | 0 | 26 | 41 | 19 | 7 | 45 | 0 | 0 | 0 | 0 | 0
11 | Cc1cccc(-c2nc(Nc3cccc(C(N)=O)c3)c3ccccc3n2)n1 [GW876019] | 0 | 17 | 36 | 0 | 29 | 29 | 8 | 0 | 0 | 0 | 8 | 28 | 6 | 65 | 34 | 15 | 0 | 57 | 32 | 0
12 | COc1cc(Nc2nccc(N3CCC(NC(=O)Nc4cc(C)ccc4C)C3)n2)cc(OC)c1OC (stereo not drawn) [GSK1379762] | 0 | 7 | 0 | 12 | 0 | 43 | 10 | 30 | 22 | 0 | 0 | 0 | 25 | 16 | 19 | 63 | 0 | 22 | 8 | 0
13 | O=C(Nc1n[nH]c2nc(-c3nccs3)c(Br)cc12)C1CCCC1 [SB-742609] | 0 | 5 | 9 | 16 | 0 | 0 | 11 | 14 | 0 | 0 | 4 | 0 | 16 | 15 | 35 | 32 | 0 | 17 | 9 | 0
14 | Cc1cccc(-c2nc(Nc3ccncc3)c3ccccc3n2)n1 [GW855857] | 7 | 17 | 14 | 0 | 21 | 30 | 45 | 0 | 76 | 2 | 2 | 7 | 0 | 27 | 0 | 6 | 0 | 23 | 18 | 0
15 | CS(=O)(=O)c1ccc(-c2c(-c3ncn[nH]3)sc(N3CCOCC3)c2C#N)cc1 | 0 | 0 | 19 | 23 | 19 | 0 | 18 | 53 | 15 | 0 | 8 | 0 | 1 | 0 | 14 | 12 | 21 | 24 | 19 | 0
16 | Cc1cc(-c2ccc3c(c2)CC[C@@H](N[C@@H](C)c2ccccc2)C3)cnc1N.Cl [GW412617] | 0 | 0 | 0 | 0 | 0 | 14 | 25 | 87 | 4 | 6 | 0 | 11 | 19 | 17 | 0 | 31 | 0 | 14 | 14 | 0
17 | Cc1cccc(-c2nc(Nc3ccc4[nH]ncc4c3)c3ccccc3n2)n1 [GW857175] | 20 | 28 | 0 | 14 | 0 | 39 | 17 | 0 | 72 | 4 | 13 | 10 | 24 | 11 | 40 | 0 | 5 | 12 | 1 | 0
18 | Fc1cc(Cl)ccc1Nc1ccnc2cc(I)ccc12 [GW551191] | 0 | 9 | 15 | 0 | 0 | 33 | 8 | 27 | 8 | 21 | 0 | 0 | 33 | 60 | 4 | 21 | 0 | 71 | 26 | 0
19 | Cl.Oc1ccc(-c2nc(-c3ccccc3)[nH]c2-c2ccncc2)cc1 [SB-428218] | 0 | 31 | 6 | 15 | 7 | 9 | 59 | 58 | 0 | 0 | 0 | 0 | 17 | 0 | 0 | 31 | 5 | 55 | 1 | 0
20 | Cc1csc(-c2nc(Nc3ccncc3)c3ccccc3n2)n1 [GW869640] | 26 | 48 | 29 | 28 | 30 | 22 | 35 | 0 | 35 | 17 | 10 | 0 | 18 | 0 | 29 | 1 | 14 | 0 | 0 | 30
21 | Cc1ccccc1-n1cnc2c(N)ncnc21 [SKF-97510] | 10 | 12 | 0 | 0 | 0 | 11 | 0 | 0 | 0 | 0 | 0 | 47 | 0 | 0 | 0 | 0 | 0 | 0 | 0 | 0
